This note sets out measurements from the supplement of paper PMC11417369.

In all, about 25,000 sequences were measured (“ln(normalized median fluorescence intensity)”: median about 6.7, highest 2% from about 10 on). The list comes from a sample in which the highest values are over-represented; it also holds similar and randomly drawn sequences.

The assay deals with PfHDP1 homeodomain (GST-tagged). Nature of the assay: gcPBM binding intensity (ln(normalized median fluorescence intensity)); higher = stronger DNA binding. Summed up: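 An Agilent 4 × 180k array carrying primer-extended double-stranded 36-bp intergenic genomic probes and negative controls received GST-tagged P. falciparum DNA-binding domains expressed in E. coli, about 25 μg on average, for 1 h. The binding buffer contained 1× PBS, 1% milk, 0.2 mg/ml BSA, 0.5% salmon testes DNA and 0.03% Triton X-100. Binding intensity is the top Masliner-normalised natural-log median intensity across replicate spots of either probe orientation, read after Alexa488 anti-GST antibody staining and a 488 nm scan.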
With “TACCCATGCATTTTTGCACACACATATATATATAAA [CACACA_site1429]”, the “gcPBM binding intensity (ln)” value amounted to 10.7.
The result for “AATATAATATATTGCACACAAAAAGTGAATTATTCT [CACACA_site1684]” reads 10.7; that for “ATTAAGACACATTGCACACGTGCACCCATAGAAAAA [CACACA_site408]”, 10.5.
Under “AAACATTAAAATAACTCACACATTTTTCTAGTCTTC [CACACA_site4612]” stands 6.19; under “TTTTTTATTTTGTGCACACACATAAAAATATAAATA [CACACA_site6497]”, 11.4.
The result for “GCATCATTTATTTGCACACCTATTATATACTTTTTA [CACACA_site2098]” reads 10.7; that for “TCGTATATGGATTTTGCACACAATTTTAATTTAAAT [CACACA_site4635]”, 10.7.
“TAATATTACATTTATTGTACTTTGTTTTTATTTTAT [XGTACX_site1605]”: the “gcPBM binding intensity (ln)” value worked out at 6.27.
Under “ATATATTATGGGTGTGCACACAATATTTATATGTTC [CACACA_site2270]” stands 10.9.
Under “ATAAATATTGGGTGCACACACATAATATATATATAT [CACACA_site2272]” stands 10.5.
The result for “TATTATATATCAAAATGTACATTAATTTGAGTAATT [XGTACX_site5434]” reads 6.37; that for “TTTTTTTTTTTTTTTGTGCACAATATAATTTTTAAT [GTGCAC_site9747]”, 10.8.
“TACACCCATAGACACACACACACGCATAAAAAAAAA [CACACA_site8428]”: the “gcPBM binding intensity (ln)” value stood at 6.85.
Under “ATATTAATAATATATACACACATAAGTATTGTATAT [CACACA_site4095]” stands 6.46; under “TAATGTAAAATTTAGAGTACATAAAAAATTGGATGA [XGTACX_site7225]”, 6.68.
Under “AAATAAATAATTTAATGTACATATATAATATATATA [XGTACX_site1831]” stands 6.81; under “ATAAACAAAAAAAAAAAATATATCAATATATATATA [CACACA_negctrl_site299]”, 8.7.
Regarding “CATATATATTTTATATGTACATATATATTTTATATA [XGTACX_site8665]”, the “gcPBM binding intensity (ln)” value was 6.35.
In the case of “TATTTTAGTAAAGGTGGTACTTTTAAGTTCATGTAT [XGTACX_site1854]”, the “gcPBM binding intensity (ln)” value is 6.23.
Consider “ATCATTTGCATACGCACACACACATAAAAAGAAAAA [CACACA_site355]”, for which the “gcPBM binding intensity (ln)” value came out at 8.44.
The result for “AAAGAAATGAAATATACACACATACATAAATACATA [CACACA_site6081]” reads 6.68.
For “TATTTTTTCCTTTGTTTTTTAAACTATCTTAACTAA [XGTACX_negctrl_site519]”, the “gcPBM binding intensity (ln)” value was determined as 6.37.
For the sequence “TAATTTCCTTAAGAATGTACTTACATTTTATTATTT [XGTACX_site5998]”, the “gcPBM binding intensity (ln)” value is 6.02.
The result for “TTTTTGATGAAATATTATTTTCCTGACTTGGATTAA [CACACA_negctrl_site148]” reads 6.27; that for “AATGTCCTTATTTGCACACACACATATAAGAAATTT [CACACA_site3186]”, 10.6.
The result for “TTCTGTATATAGTGTGCACACAATTAAAAAAAAAAA [CACACA_site8400]” reads 10.8; that for “AAGAAAAAGACTTCATGAAAAAGAATTTTTTTAATT [TGCATGCA_negctrl_site473]”, 5.86.
The result for “ATATATATATATATATGTACATACATACATAGAACT [XGTACX_site2214]” reads 9.21; that for “TTCAAAATAAAAAATTCACACACATATATATATATA [CACACA_site8653]”, 9.22.
As for “TAATATAATATATGCACACAAATATGTATTTATGTG [CACACA_site5210]”, the “gcPBM binding intensity (ln)” value was 10.1.
Under AGGTATATATTACAAGTGCACTGTAAAATTAAAATT stands 10.5; under “TATTAACAAAATTTTTAACACACAAAAAAAAAAAAA [CACACA_site8542]”, 6.18.
The result for “CAGACGCACGTATTTGCACACATTGCCACGTAATTA [CACACA_site3349]” reads 10.2.
Under ATAGAAGGCAACTTGGTGCACAAAAAAAAAAATAAT stands 10.5; under “ATCGCGAAGTAGCATTCACACACAGCAAAATATATA [CACACA_site9162]”, 6.65.
With “TTTTTCATATTATACTTTTATATACATATATAAAAA [XGTACX_negctrl_site281]”, the “gcPBM binding intensity (ln)” value was 6.49.
The result for TTTTTTAAATTTAAAGTGCATTATTATATATTTGTA reads 8.5; that for “TATGAAATATCGTGCACACACGAATAATATAAGAAT [CACACA_site4842]”, 9.21.
For the sequence TATTAATATATAGTAGTGCAATAAAGATATACTGAA, the “gcPBM binding intensity (ln)” value worked out at 9.67.
With “ATATTTTTATGATGTATCCAAGAAATGGAACTATAT [CACACA_negctrl_site1268]”, the “gcPBM binding intensity (ln)” value worked out at 6.23.
As for “ATAAAAAAATTAAATACATGCACATATACACATACA [TGCATGCA_site129]”, the “gcPBM binding intensity (ln)” value worked out at 8.6.
The result for “CATATTTCTTTATTGGCACACATTTTTTCAATTATA [CACACA_site1618]” reads 6.87; that for “ATACATATATATGTGTGTACATATGTGTATACATTT [XGTACX_site6544]”, 6.84; that for “TTTTGTTTAGTGTATTGTACAATATATCTTTATTTT [XGTACX_site5163]”, 6.52.
For “TATTGTCTTGTATATGCATGTAGACCAAATATGTAA [TGCATGCA_site9]”, the “gcPBM binding intensity (ln)” value amounted to 6.42.
The result for “TTATATAAAGAATGTACACACAGAAATGCACCCACA [CACACA_site2282]” reads 9.38; that for “TTATGTTGTAAATGCACACATACATAAACTCAGTTT [CACACA_site5639]”, 10.5.
Under “ATGGTGCAACATTATGCACACCGTTAAATAACTAAT [CACACA_site9280]” stands 11.7.
The result for “ATCATATTTTTATGTGTGCACTTTTTTTTTTTTTTT [GTGCAC_site9555]” reads 8.73.
Take “TCTTTATGTAAGGTCTTCCACAAAAAAATTAAAAAA [TGCATGCA_negctrl_site229]”: the “gcPBM binding intensity (ln)” value is 6.21.
On to “AGAACTTTTAATGGATGTACAGTTATTTTATTATTT [XGTACX_site6226]”, for which the “gcPBM binding intensity (ln)” value amounted to 6.12.
The result for “ATGAAAATTTATATTGCACACATAGGGAATAAAAAA [CACACA_site8667]” reads 10.4; that for “TTTATTAATAGACACACACACACACGCAAAATAAAA [CACACA_site6255]”, 7.16; that for “TAAATTGGTGCAAAGTGTACATATATATCTTTCCTA [XGTACX_site5458]”, 10.4.
The result for “TATTTTTCCCTATGCACACACACCGTATATATAATA [CACACA_site4758]” reads 10.1.
Regarding “ATATATATATATGCATGTACATATATTTGTTATATC [XGTACX_site3197]”, the “gcPBM binding intensity (ln)” value was found to be 9.16.
Under “TATAAAAATATATGCACACAAATAAAAAATTATATA [CACACA_site3629]” stands 9.87.
The result for “ATATTATGTGATTGTGCACACTGGAGATTTTTTTTA [CACACA_site1453]” reads 11.2.
As to “TATACATATTTTATAGCACACAAATAATAATATGTA [CACACA_site8129]”, the “gcPBM binding intensity (ln)” value worked out at 6.63.
Under “TTATGTTCTTAATGCACACTTATAAGTATCTTATAA [CACACA_site1394]” stands 9.72; under “TTTTATCACATTATTGCACACACATAAAGAAAAAAA [CACACA_site8922]”, 9.63.
Consider “CAAGCTATGTATTCTACACACACATACACCCATATA [CACACA_site9133]”, for which the “gcPBM binding intensity (ln)” value was determined as 7.22.
Under “AAGAAAGGTTAAACATGTACATAAATATTTTACATA [XGTACX_site5024]” stands 6.28; under “TCCAATTCTTTATTTTGTACACATTATGTGCATATG [XGTACX_site6290]”, 10.9; under “ATATGCACTTTTTGCACACGTATGAATAACAAAATA [CACACA_site1810]”, 11.2.
Under “AAAATCTAATATAATGCACACATAAAAAAAAAATCA [CACACA_site8871]” stands 10.4.
Regarding “TCATATATCCTTATCACACATATAATAAATTCCCTT [CACACA_site4457]”, the “gcPBM binding intensity (ln)” value amounted to 6.59.
The result for “ATCCTTAATATGAACACACAAATATATTGCACATAT [CACACA_site6230]” reads 10.9; that for “CTTTTTTTAATGATAACACACATGTTGTGCATAGAC [CACACA_site3270]”, 10.7.
Under “TTAAATTACTAATGTGCACACATACTAACGTTTAAA [CACACA_site3573]” stands 11.
Under “TTTCAAAATGTGTAAAATAAAAATAATATCATTACA [TGCATGCA_negctrl_site521]” stands 6.42; under “ATTATATATATTTATGCACACAAAATATATTATATA [CACACA_site9244]”, 10.1; under “TTAACAAATAAATGCACACATATATATAAATAATAT [CACACA_site28]”, 9.43.
For the sequence “ATAGAAATATTATATTGTACGAACAGTTATTAACAA [XGTACX_site2137]”, the “gcPBM binding intensity (ln)” value is 6.56.
Under “ATATTTAAATAATATTCACACACAAAATTATATTTT [CACACA_site7955]” stands 6.44; under “GTTCAATCGGGTGTTACTTCAAACAAGGAACAACAA [TGCATGCA_negctrl_site471]”, 6.16; under “TTTTTTAATATATTATTATAAATATTTTTTATGTGT [GTGCAC_negctrl_site712]”, 6.46.
As for “TATATATATATGTGTACACAAAAAATATTATATTAT [CACACA_site5505]”, the “gcPBM binding intensity (ln)” value was determined as 8.81.
Under “TGTGTTCATCTATGCACACGCATATATATTATTGTT [CACACA_site5985]” stands 9.64; under “ATATAGTTGTCATATTGTACACTTTAGGGTTGGTTA [XGTACX_site7339]”, 6.64; under “TATTATTTACCTTGCTAGTTCGTTCCAAATTTTATG [XGTACX_negctrl_site197]”, 7.19.
The result for “ATATAAAAAAATTGCACACATAAATATATACATATA [CACACA_site1218]” reads 10.1.
The result for “TATATATATATATATTGTACTAATTGTGCAAATGAG [XGTACX_site682]” reads 10.9.
As for “AACTGTACAATTTTTGTGCACAATAATTATTAATAT [GTGCAC_site9462]”, the “gcPBM binding intensity (ln)” value amounted to 11.
The result for “CTTTTTTTTTGATGTTGTACATATATATTATATAAT [XGTACX_site1321]” reads 6.9; that for “TATACCAGTTTTAAAAGTACTTGTGCATAAAAAATA [XGTACX_site4794]”, 11.
The result for “ACAAAACTTTTAAGAACACACAAAAATGTACTATCG [CACACA_site7245]” reads 6.17.
Under “TATATATATATATATACATGCATATATATAATATAT [TGCATGCA_site763]” stands 9.32; under “ATAAATTTATATACTTGTACATATATATATTACATA [XGTACX_site6697]”, 6.7.
Turning to TGATTCTAACTTATGGTGCAACATTATGGACACCGT, the “gcPBM binding intensity (ln)” value stood at 10.5.
